Source: PubChem BioAssay
For part of these data: Measured potencies and affinities stand elsewhere. Calls of active or inactive are those of the source.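 The calls were made as follows, unless noted: active = primary screen hit whose fluorescence ratio, in both repeats, exceeds the weak agonist control mean by 3 SD; inactive = the rest.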

Key:
[1] = tested on: TRPC4 beta (transient receptor potential cation channel C4), mouse; experiment: activators of mouse TRPC4 channel, confirmation, cell-based, Fluo4 calcium, HEK293 TRPC4beta/mu-opioid, duplicates, 10 µM (AID 2426;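 active = fluorescence ratio normalized to control raised more than 50% in primary screen plus both repeat runs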); conditions: Fluo4 calcium fluorescence, at 10 µM; hits give high values
[2] = tested on: transient receptor potential cation channel C4 beta (TRPC4), mouse; experiment: activators of mouse TRPC4 channel, confirmation, cell-based, second round, Fluo4, HEK293 TRPC4beta/mu-opioid, 1 µM (AID 2461;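 active = primary screen active and over 50% activation in each of two duplicate runs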); conditions: Fluo4 calcium fluorescence, at 1 µM; hits give high values
[3] = tested on: TRPC4 (transient receptor potential cation channel C4 beta), mouse; experiment: positive allosteric modulators of mouse TRPC4, confirmation, cell-based, second round, Fluo-4, HEK293 TRPC4beta/mu-opioid, 1 µM (AID 2554); conditions: DAMGO EC20, Fluo-4 calcium flux, at 1 µM; hits give high values
[4] = tested on: TRPC4 beta (transient receptor potential cation channel C4), mouse; experiment: positive allosteric modulators of mouse TRPC4, confirmation, cell-based, Fluo-4, HEK293 TRPC4beta/mu-opioid (AID 2555;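 active = primary screen hit whose calcium fluorescence ratio, in both repeats, exceeds the weak agonist control mean by 3 SD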); conditions: DAMGO EC20, Fluo-4 calcium flux, at 10 µM; hits give high values
[5] = target: Short transient receptor potential channel 4 (Mus musculus) (UniProt Q9QUQ5); experiment: inhibitors of mouse TRPC4 channel, confirmation, cell-based, Fluo4, HEK293 TRPC4beta/mu-opioid (AID 2636;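 active = calcium signal cut by more than 3 SD below the full-agonist control yet still positive, in both repeats and the earlier primary screen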); conditions: DAMGO, Fluo4 calcium flux, at 10 µM; hits give high values
Sequence of Short transient receptor potential channel 4 (Mus musculus) (Q9QUQ5 whole entry, looked up): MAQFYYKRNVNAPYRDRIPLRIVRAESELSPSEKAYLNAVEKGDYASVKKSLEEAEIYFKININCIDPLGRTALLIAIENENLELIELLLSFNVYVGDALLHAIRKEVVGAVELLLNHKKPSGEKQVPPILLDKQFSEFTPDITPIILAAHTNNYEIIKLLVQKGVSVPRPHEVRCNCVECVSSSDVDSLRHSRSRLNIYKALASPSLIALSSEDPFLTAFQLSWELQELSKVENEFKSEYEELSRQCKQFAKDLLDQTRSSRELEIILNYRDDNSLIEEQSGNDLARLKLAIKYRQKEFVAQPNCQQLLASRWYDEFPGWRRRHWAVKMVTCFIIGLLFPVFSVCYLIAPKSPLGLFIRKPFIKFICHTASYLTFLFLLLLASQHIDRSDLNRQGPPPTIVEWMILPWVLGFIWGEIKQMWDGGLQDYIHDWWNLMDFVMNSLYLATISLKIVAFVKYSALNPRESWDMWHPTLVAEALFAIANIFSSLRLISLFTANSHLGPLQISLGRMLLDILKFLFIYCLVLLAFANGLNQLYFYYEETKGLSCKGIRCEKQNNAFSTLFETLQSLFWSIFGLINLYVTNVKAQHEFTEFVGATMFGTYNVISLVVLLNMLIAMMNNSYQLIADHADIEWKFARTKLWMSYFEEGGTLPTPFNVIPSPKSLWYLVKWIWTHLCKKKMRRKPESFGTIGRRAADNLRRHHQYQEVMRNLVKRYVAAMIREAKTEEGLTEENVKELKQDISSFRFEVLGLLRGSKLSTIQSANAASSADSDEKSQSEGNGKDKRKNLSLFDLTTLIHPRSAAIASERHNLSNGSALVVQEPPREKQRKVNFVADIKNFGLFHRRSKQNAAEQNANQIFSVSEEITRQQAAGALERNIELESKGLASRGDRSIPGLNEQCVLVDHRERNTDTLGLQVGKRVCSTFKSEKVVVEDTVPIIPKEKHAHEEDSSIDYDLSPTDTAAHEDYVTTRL

[6] = target: Short transient receptor potential channel 4 (Mus musculus) (UniProt Q9QUQ5); experiment: inhibitors of mouse TRPC4 channel, confirmation, cell-based, second round, Fluo4, HEK293 TRPC4beta/mu-opioid, 1 µM (AID 2637;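 active = calcium signal ratio cut to more than 3 SD under the fully stimulated control mean yet still positive, in both repeats and the primary screen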); conditions: Fluo4 calcium flux, DAMGO, at 1 µM; hits give high values
[7] = target: Short transient receptor potential channel 4 (Mus musculus) (UniProt Q9QUQ5); experiment: mouse TRPC4 channel activators, dose response, cell-based, HEK293 TRPC4/mu-opioid, Fluo-4 calcium (AID 434937;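 active = primary screen activator hit with a dose response curve and TRPC4 channel activation at any tested dose; inactive = no activation, no dose response, or not a primary hit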)
[8] = target: Short transient receptor potential channel 4 (Mus musculus) (UniProt Q9QUQ5); experiment: TRPC4 positive allosteric modulators, dose response, cell-based, HEK293 TRPC4/mu-opioid, Fluo-4 calcium, EC20 DAMGO (AID 434941;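 active = earlier screen potentiator hit that boosts the TRPC4 ion channel at some dose, with a dose response; inactive = no potentiation, no dose response, or not a prior hit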;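 also: calcium entry triggered by an EC20 dose of DAMGO at the co-expressed mu-opioid receptor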)
[9] = target: Short transient receptor potential channel 4 (Mus musculus) (UniProt Q9QUQ5); experiment: mouse TRPC4 channel inhibitors, dose response, cell-based, HEK293 TRPC4/mu-opioid, Fluo-4 calcium (AID 434942;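 active = primary screen inhibitor hit that blocks the TRPC4 channel at some tested dose, yielding a dose curve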)
[10] = target: Short transient receptor potential channel 6 (Mus musculus) (UniProt Q61143); experiment: inhibition of mouse TRPC6 channel, confirmation, selectivity assay for TRPC4 inhibitor project, cell-based, HEK293, membrane potential dye, duplicate (AID 434948;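 active = active in primary screen and both duplicates, each dropping signal beyond three positive-control SD with fluorescence still positive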); conditions: HEK293 TRPC6, membrane potential dye fluorescence, at 10 µM, stimulated with maximal-effect acetylcholine; hits give high values
Sequence of Short transient receptor potential channel 6 (Mus musculus) (Q61143 whole entry, looked up): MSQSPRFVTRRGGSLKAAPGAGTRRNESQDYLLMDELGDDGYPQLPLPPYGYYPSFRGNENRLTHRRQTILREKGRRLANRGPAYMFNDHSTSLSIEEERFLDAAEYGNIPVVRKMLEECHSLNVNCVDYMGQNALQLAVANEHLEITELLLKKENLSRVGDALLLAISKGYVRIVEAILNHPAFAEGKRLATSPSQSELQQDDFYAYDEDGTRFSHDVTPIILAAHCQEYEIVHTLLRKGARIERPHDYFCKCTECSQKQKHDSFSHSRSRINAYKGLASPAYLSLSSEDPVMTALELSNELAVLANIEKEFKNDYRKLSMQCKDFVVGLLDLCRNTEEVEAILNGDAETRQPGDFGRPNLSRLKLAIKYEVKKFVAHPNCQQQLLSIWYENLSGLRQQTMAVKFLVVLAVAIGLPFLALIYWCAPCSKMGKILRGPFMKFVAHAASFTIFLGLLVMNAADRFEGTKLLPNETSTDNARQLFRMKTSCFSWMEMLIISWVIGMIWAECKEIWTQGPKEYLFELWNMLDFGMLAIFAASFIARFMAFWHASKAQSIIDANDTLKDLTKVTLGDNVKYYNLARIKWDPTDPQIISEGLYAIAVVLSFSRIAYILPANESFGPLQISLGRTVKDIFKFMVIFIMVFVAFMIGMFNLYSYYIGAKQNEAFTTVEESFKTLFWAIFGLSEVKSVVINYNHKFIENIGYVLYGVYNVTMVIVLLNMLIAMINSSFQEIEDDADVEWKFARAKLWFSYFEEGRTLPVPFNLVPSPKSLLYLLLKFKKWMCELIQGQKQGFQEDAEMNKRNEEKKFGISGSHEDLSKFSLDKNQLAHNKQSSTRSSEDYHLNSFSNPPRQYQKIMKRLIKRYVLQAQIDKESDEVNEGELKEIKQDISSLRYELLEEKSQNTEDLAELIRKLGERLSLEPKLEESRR

[11] = target: Short transient receptor potential channel 6 (Mus musculus) (UniProt Q61143); experiment: activation of mouse TRPC6 channel, confirmation, selectivity assay for TRPC4 activator project, cell-based, HEK293, membrane potential dye, duplicate (AID 434950;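 active = membrane potential signal rise above negative control mean plus 3 SD in both duplicates, also active in the earlier TRPC4 screen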;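 as to activation: 0% = buffer only wells and 100% = acetylcholine maximal-effect wells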); conditions: HEK293 TRPC6, membrane potential fluorescence, at 10 µM; hits give high values
[12] = target: Short transient receptor potential channel 6 (Mus musculus) (UniProt Q61143); experiment: TRPC6 potentiation by TRPC4 potentiator hits, confirmation, selectivity assay for TRPC4 potentiator project, HEK293 cells, membrane potential dye, duplicate (AID 434952;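 active = compound raising the membrane signal above positive-control mean plus 3 SD in both repeats, and a primary screen hit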); conditions: HEK293 TRPC6, membrane potential dye fluorescence, at 10 µM, maximal acetylcholine added after compound; hits give high values
[13] = target: Short transient receptor potential channel 4 (Mus musculus) (UniProt Q9QUQ5); experiment: calcium flux activators in TRPC4/5HT1a cells, counter-screen for TRPC4 activator project, cell-based, second counter screen, HEK293 TRPC4/5HT1a, Fluo-4 (AID 434977;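 active = calcium signal rise above buffer-control mean plus 5 SD in both duplicates, and also a hit in the primary screen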;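 as to activation: plate controls were assay buffer for no effect and maximal serotonin response for full effect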); conditions: Fluo-4 calcium flux, at 10 µM; hits give high values
[14] = calcium flux inhibitors in TRPC4/5HT1a cells, confirmation, counter-screen for TRPC4 inhibitor project, cell-based, second counter screen, HEK293 TRPC4/5HT1a, Fluo-4 (AID 434978;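 active = primary screen active whose calcium signal fell more than 3 SD beyond the full-serotonin control mean in both duplicate plates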;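 as to outcome: serotonin given first at submaximal then at maximal dose after compound preincubation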); conditions: Fluo-4 calcium flux, at 10 µM, serotonin added to trigger calcium flux; hits give high values
[15] = tested on: TRPC4 (mouse), co-expressed with 5HT1a in HEK293; experiment: calcium flux potentiators in TRPC4/5HT1a cells, confirmation, counter-screen for TRPC4 potentiator project, cell-based, second counter screen, HEK293 TRPC4/5HT1a, Fluo-4 (AID 434979;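 active = signal rise over 3 SD above mean of control wells given weak agonist, in both repeats and first screen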); conditions: Fluo-4 calcium flux, at 10 µM, serotonin added at its EC20 dose; hits give high values
[16] = calcium flux activation in mu-opioid HEK293 cells, confirmation, counter-screen for TRPC4 activator project, cell-based, HEK293 mu-opioid receptor line (AID 449723;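 active = hit in primary screen, with calcium signal over 5 SD above buffer well mean in both duplicates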;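 also: counter screen cells carry the mu-opioid receptor alone and lack TRPC4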); conditions: Fluo-4 calcium fluorescence, at 10 µM; hits give high values
[17] = calcium flux enhancement in mu-opioid HEK293 cells, confirmation, counter-screen for TRPC4 allosteric potentiator project, cell-based, HEK293 mu-opioid receptor line (AID 449724;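 active = calcium signal rise more than 3 SD above the low-dose agonist control mean, in both duplicate plates and the primary screen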); conditions: Fluo-4 calcium flux, at 10 µM, compound added before EC20 DAMGO stimulus; hits give high values

CC(C)(C)C(=O)NCCCc1nc2ccccc2n1CCCOc1ccc(Cl)cc1
inactive: outcome [1] | outcome [2] | outcome [3] | outcome [4] | outcome [5] | outcome [6] | outcome [7] | outcome [8] | outcome [9] | outcome [10] | outcome [11] | outcome [12] | outcome [13] | outcome [14] | outcome [15] | outcome [16] | outcome [17]

Cc1cc(=O)oc2cc(NC(=S)NCc3ccccn3)ccc12
inactive: outcome [1] | outcome [2] | outcome [3] | outcome [4] | outcome [5] | outcome [6] | outcome [7] | outcome [8] | outcome [9] | outcome [10] | outcome [11] | outcome [12] | outcome [13] | outcome [14] | outcome [15] | outcome [16] | outcome [17]

CN1CCN(Cc2cccc(Oc3ccc(Cl)cc3)c2)CC1
inactive: outcome [1] | outcome [2] | outcome [4] | outcome [5] | outcome [6] | outcome [7] | outcome [8] | outcome [9] | outcome [10] | outcome [11] | outcome [12] | outcome [13] | outcome [14] | outcome [16] | outcome [17]
active: potentiation [3] 22% | potentiation [15] 15.1%

Cc1cc(C)c(C)c(OCCCOc2cccc3cccnc23)c1
active: potentiation [15] 19%
inactive: outcome [1] | outcome [2] | outcome [3] | outcome [4] | outcome [5] | outcome [6] | outcome [7] | outcome [8] | outcome [9] | outcome [10] | outcome [11] | outcome [12] | outcome [13] | outcome [14] | outcome [16] | outcome [17]

Cc1ccc(Cn2c(=N)c(C(=O)NCC3CCCO3)cc3c(=O)n4ccccc4nc32)cc1 (stereo not given)
active: potentiation [4] 47% | potentiation [15] 19.2%
inactive: outcome [1] | outcome [2] | outcome [3] | outcome [5] | outcome [6] | outcome [7] | outcome [8] | outcome [9] | outcome [10] | outcome [11] | outcome [12] | outcome [13] | outcome [14] | outcome [16] | outcome [17]

O=C(NCCCN1CCN(CCCNC(=O)c2cccc(Cl)c2)CC1)c1cccc(Cl)c1
active: potentiation [3] 22% | potentiation [15] 11.3%
inactive: outcome [1] | outcome [2] | outcome [4] | outcome [5] | outcome [6] | outcome [7] | outcome [8] | outcome [9] | outcome [10] | outcome [11] | outcome [12] | outcome [13] | outcome [14] | outcome [16] | outcome [17]

Cc1ccc(-c2cc(C(=O)NCCCN3CCCC3)c3ccccc3n2)cc1C
active: potentiation [15] 17.7%
inactive: outcome [1] | outcome [2] | outcome [3] | outcome [4] | outcome [5] | outcome [6] | outcome [7] | outcome [8] | outcome [9] | outcome [10] | outcome [11] | outcome [12] | outcome [13] | outcome [14] | outcome [16] | outcome [17]

Cc1ccc(NS(=O)(=O)c2cc(N)ccc2Cl)c(C)c1
inactive: outcome [1] | outcome [2] | outcome [3] | outcome [4] | outcome [5] | outcome [6] | outcome [7] | outcome [8] | outcome [9] | outcome [10] | outcome [11] | outcome [12] | outcome [13] | outcome [14] | outcome [15] | outcome [16] | outcome [17]

COc1ccc(S(=O)(=O)n2nc(OC(=O)c3ccccc3Br)cc2N)cc1
inactive: outcome [1] | outcome [2] | outcome [3] | outcome [4] | outcome [5] | outcome [6] | outcome [7] | outcome [8] | outcome [9] | outcome [10] | outcome [11] | outcome [12] | outcome [13] | outcome [14] | outcome [15] | outcome [16] | outcome [17]

O=C(C1CCN(S(=O)(=O)c2cccnc2)CC1)N1CCN(c2ccc(Cl)cc2)CC1
active: activation [11] 35.5% | activation [13] 29.8% | inhibition [14] 42.4%
inactive: outcome [1] | outcome [2] | outcome [3] | outcome [4] | outcome [5] | outcome [6] | outcome [7] | outcome [8] | outcome [9] | outcome [10] | outcome [12] | outcome [15] | outcome [16] | outcome [17]

O=S(=O)(c1ccc(Cl)cc1Br)N1CCCCC1
inactive: outcome [1] | outcome [2] | outcome [3] | outcome [4] | outcome [5] | outcome [6] | outcome [7] | outcome [8] | outcome [9] | outcome [10] | outcome [11] | outcome [12] | outcome [13] | outcome [14] | outcome [15] | outcome [16] | outcome [17]

CCOc1ccc2nc(N3CCCC(C(=O)NCC4CCCO4)C3)sc2c1 (stereo not given)
inactive: outcome [1] | outcome [2] | outcome [3] | outcome [4] | outcome [5] | outcome [6] | outcome [7] | outcome [8] | outcome [9] | outcome [10] | outcome [11] | outcome [12] | outcome [13] | outcome [14] | outcome [15] | outcome [16] | outcome [17]

CCc1c(C)nc2c(-c3ccccc3)c(C)nn2c1Nc1ccc(NC(C)=O)cc1
inactive: outcome [1] | outcome [2] | outcome [3] | outcome [5] | outcome [6] | outcome [7] | outcome [8] | outcome [9] | outcome [10] | outcome [11] | outcome [12] | outcome [13] | outcome [14] | outcome [16] | outcome [17]
active: potentiation [4] 14% | potentiation [15] 74%

CCOC(=O)C(CCCCCOc1ccc([N+](=O)[O-])cc1)C(=O)OCC
inactive: outcome [1] | outcome [2] | outcome [3] | outcome [5] | outcome [6] | outcome [7] | outcome [8] | outcome [9] | outcome [10] | outcome [11] | outcome [12] | outcome [13] | outcome [14] | outcome [15] | outcome [16] | outcome [17]
active: potentiation [4] 10%

O=C1CC2(CCN(S(=O)(=O)c3ccccc3F)CC2)Oc2ccccc21
inactive: outcome [1] | outcome [2] | outcome [3] | outcome [5] | outcome [6] | outcome [7] | outcome [8] | outcome [9] | outcome [10] | outcome [11] | outcome [12] | outcome [13] | outcome [14] | outcome [16] | outcome [17]
active: potentiation [4] 21% | potentiation [15] 34.2%
